Bioassay records deposited in PubChem by National Center for Advancing Translational Sciences (NCATS).
In the library only some 10% were active in any assay of this set; here they are far more common.
HP1b chromo inh – HP1-beta chromodomain-methylated histone interaction inhibition; AlphaScreen HP1-beta / biotin-H3K9me3 peptide binding; actives 0.56% (n = 390,000); P83916; Potency, µM (doses to about 114 µM), actives largely listed as inhibitors; note: nearly all actives have a fitted effect of over 70% in size
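HP1-beta protein (50 nM final) preincubated 30 min at room temperature with biotinylated H3(1-18)K9me3 peptide (50 nM) in PBS pH 7.4, 0.01% Tween-20, then compound added for 30 min. AlphaScreen streptavidin donor/nickel chelate acceptor beads (10 ug/mL final), 30 min dark, luminescence read.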
Six1-Eya2 inh – blocks human Six1 binding to Eya2; AlphaScreen GST-Six1/His-Eya2 binding, biochemical; stronger effect = lower value; actives 0.56% (n = 360,000); activity change, % (no concentration beside the values); in the data active = activity change below about -65%; inconclusive = mostly about -30% to -63%
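AlphaScreen with GST-Six1 and His-Eya2 (5X mix: 250 nM and 500 nM), glutathione donor and nickel acceptor beads; buffer 50 mM Tris pH 8.0, 300 mM NaCl, 1 mM TCEP; 1 h at 37 C in the dark.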
G9a inh – G9a (human) methyltransferase inhibition | Q96KQ7 | G9a H3K9 monomethylation, AlphaScreen, 2 h | Potency, µM (titrated, usually from 102 µM), actives largely listed as inhibitors | actives 8.8% (n = 350,000) | AID 504332; note: nearly all actives have a fitted effect of over 75% in size
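Chemiluminescent proximity detection of H3K9 monomethylation, read after 10 min bead incubation in the dark. Reaction: 20 nM G9a, 500 nM biotin-H3K9 peptide, 20 uM SAM cofactor, 2 h, room temperature, following 15 min enzyme-compound preincubation.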
CtBP-E1A inh – blocks the CtBP interaction with E1A | actives 0.49% (n = 340,000) | activity change, % (test concentration not listed) | AlphaScreen GST-E1A/His-CtBP binding, 1536-well; stronger effect = lower value; in the data active = activity change below about -65%; inconclusive = mostly about -30% to -63%
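Homogeneous bead-based format: GST-tagged E1A captured on glutathione donor beads, His-tagged CtBP on nickel acceptor beads; compounds precede bead addition by 2 h at 37 °C.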
JMJD2A Tudor inh – inhibitors of human JMJD2A Tudor domain | Potency, µM (highest dose often 114 µM), hits mostly inhibitors | O75164 | AlphaScreen JMJD2A-Tudor / H3K4me3 peptide binding | actives 4.4% (n = 390,000); note: nearly all actives have a fitted effect of over 50% in size
BAZ2B inh – BAZ2B (human) inhibition; Q9UIF8; AlphaScreen BAZ2B-H3K14Ac peptide displacement; Potency, µM (highest dose often 114 µM), hits mostly inhibitors; actives 4.4% (n = 360,000); note: nearly all actives have a fitted effect of over 60% in size
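Compounds, titrated to a top concentration of 110 uM, were incubated 30 min at room temperature with preformed BAZ2B/acetyl-K14 H3 peptide complex (50 nM each). Proximity signal was measured by AlphaScreen after 20 min with beads.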
Large screens that a line does not name were inactive; ! = not active in a repeat. Unless noted, calls come from the whole dose curve; as a rule, active = well fitted inhibition curve with a large enough effect; inconclusive = small, poorly fitted or top-dose-only effect; inactive = no such curve, though single readings can be large or run the other way.

Nc1ccc2nc(CN3CCOCC3)[nH]c2c1	G9a inh inconclusive, JMJD2A Tudor inh inconclusive, BAZ2B inh 50µM
Cc1ccc(C)c(NS(=O)(=O)c2cc3c(cc2Cl)NC(=O)CO3)c1	G9a inh inconclusive, JMJD2A Tudor inh inconclusive, BAZ2B inh inconclusive (no result: Six1-Eya2 inh, CtBP-E1A inh)
COc1ccc(NC(=O)Cc2nnc(SCC(=O)NC3CCCCC3)n2C)cc1	none
NC(=O)c1cccc(-c2ccnc3c2CC(C(=O)NCCc2ccccc2)O3)c1 (centres undefined)	none (no result: HP1b chromo inh, G9a inh, JMJD2A Tudor inh, BAZ2B inh)
CCOC(=O)c1c(C)[nH]c(C)c1C(=O)COC(=O)c1nn(CC)c(=O)c2ccccc12	none (no result: HP1b chromo inh, G9a inh, JMJD2A Tudor inh, BAZ2B inh)
CCN(CCCNC(=O)C1CCN(S(=O)(=O)N2CCC3(CC2)OCCO3)CC1)c1ccccc1	G9a inh inconclusive
O=C(Nc1ccc(N2CCCC2=O)cc1)c1cccc(F)c1	none
O=C(NC1CCCCC1)C(c1cccnc1)N(C(=O)c1csnn1)c1ccccc1F (centres undefined)	none
COc1ccc(-n2c(=O)c3c4c(sc3n(CC(=O)C(C)(C)C)c2=O)CCCC4)c(OC)c1	G9a inh inconclusive (no result: Six1-Eya2 inh, CtBP-E1A inh)
O=C(COc1ccc(Cl)cc1)Nc1ncc([N+](=O)[O-])s1	G9a inh inconclusive
C/C(=N\NC(=O)c1cccc(N/N=C(\C)c2cc(O)ccc2O)c1)c1cc(O)ccc1O	HP1b chromo inh inconclusive, Six1-Eya2 inh inconclusive, G9a inh inconclusive, CtBP-E1A inh inconclusive, JMJD2A Tudor inh 13µM, BAZ2B inh 11µM
CN(C)CCOC(c1ccc(Cl)cc1)c1ccccn1 (centres undefined)	G9a inh 45µM!
O=[N+]([O-])c1nn(-c2ccc(Cl)cc2)n(O)c1=NCc1ccncc1	G9a inh 40µM, BAZ2B inh inconclusive
N#Cc1cc([N+](=O)[O-])cnc1N(CCO)CCO	G9a inh 7.1µM
COc1cc(CN(C)Cc2cccc3ccccc23)cc([N+](=O)[O-])c1O	G9a inh 70.8µM, JMJD2A Tudor inh inconclusive, BAZ2B inh inconclusive (no result: CtBP-E1A inh)
Cc1ccc(-c2ccc(/C=N/NC(=O)Cc3nnc(N)s3)o2)cc1Cl	none
Cc1nc(C)c(-c2csc(Nc3cccc(O)c3)n2)s1	G9a inh 50µM, BAZ2B inh inconclusive
CCOc1ccc(C(=O)Nc2ccccc2C(=O)O)cc1	JMJD2A Tudor inh inconclusive, BAZ2B inh inconclusive
CCCC(NC(=O)CCl)c1ccccc1 (centres undefined)	G9a inh inconclusive
Cc1cc(C(F)(F)F)nc(SCCN2CCOCC2)c1C#N	G9a inh 12.6µM
COc1cc(Cl)c(C)cc1NC(=O)CSC1=NCCS1	none (no result: G9a inh, CtBP-E1A inh, BAZ2B inh)
Clc1cccc(CN2CCC3CC2c2cc(N4CCCCC4)ccc23)c1 (centres undefined)	HP1b chromo inh inconclusive, JMJD2A Tudor inh 44.7µM (no result: G9a inh, BAZ2B inh)
N#CCC(=O)Nc1ccc(C(=O)OCC(=O)C23CC4CC(CC(C4)C2)C3)cc1	none
C/C=C/c1ccc(OCCCCOc2ccccc2F)c(OC)c1	none
CCn1c(=O)c(C(=O)NCCCO)c(O)c2ccccc21	G9a inh inconclusive, JMJD2A Tudor inh 28µM (no result: BAZ2B inh)
CCOC(=O)c1c(C)n(C)c2cc(Br)c(O)c(O)c12	HP1b chromo inh inconclusive, G9a inh 0.355µM, JMJD2A Tudor inh 10µM
CSC1=N/C(=C\c2ccc(Cl)cc2)C(=O)N1N(C)C	none
COc1ccc(C(=O)/C=C/Sc2nc3ccccc3o2)cc1	G9a inh inconclusive
N#Cc1ccc(C(=O)OCc2cccc(S(=O)(=O)N3CCOCC3)c2)cc1	G9a inh 14.1µM, JMJD2A Tudor inh inconclusive
CC(C)COc1ccc(C(=O)N(Cc2ccc(N(C)C)cc2)Cc2ccco2)cc1	G9a inh 16µM, JMJD2A Tudor inh 14µM, BAZ2B inh 13µM (no result: Six1-Eya2 inh, CtBP-E1A inh)
Cc1sc(NC(=O)c2ccccc2)c(C(c2ccccn2)N2CCN(CCO)CC2)c1C (centres undefined)	G9a inh inconclusive, BAZ2B inh inconclusive
Cc1ccc2nc(C)cc(Nc3ccc4c(c3)OCCO4)c2c1	G9a inh 45µM
COc1ccc(-c2ccc(/C=N/NC(=O)Cc3nnc(N)s3)o2)cc1Cl	G9a inh 20µM, BAZ2B inh inconclusive (no result: CtBP-E1A inh)
COc1ccc(CCNC(=O)/C=C/c2ccco2)cc1	HP1b chromo inh inconclusive, JMJD2A Tudor inh 31.6µM, BAZ2B inh inconclusive (no result: G9a inh)
